{"source": "PubChem BioAssay", "note": "“And” between values parts separate entries of the source, which are not always exact repeats. Equal entries are not always repeated."}
{"assay": "viability loss with induced miR-34 in A549 – imaging, A549 dox-inducible miR-34, nuclei and caspase counts, primary screen (AID 1347080); note: test concentration not given here", "conditions": "A549 miR-34 inducible, Hoechst nuclei count, 48 h; measured here: relative caspase fold change +Dox/-Dox"}
{"smiles": "C[C@H](N)C(=O)CCCCCC(=O)O", "fold change": 0.642}
{"smiles": "CC(C)=CCC/C(C)=C/CC/C(C)=C/CSc1ccccc1C(N)=O", "fold change": 0.741}
{"smiles": "Cc1nc(-c2ccc(C(F)(F)F)cc2)sc1C(=O)NCc1ccc(OC(C)(C)C(=O)O)cc1", "fold change": 0.5}
{"smiles": "CCCCC[C@H](O)/C=C/[C@H]1C=CC(=O)[C@H]1CCCCCCC(=O)O", "fold change": 1.97}
{"smiles": "CCCCCCCCCCCCCCCC(=O)NC(CO)CO", "fold change": 0.974}
{"smiles": "CCCCCCCCCCCCCCCCOC[C@H](COP(=O)([O-])OCC[N+](C)(C)C)OC(=O)CCCCCCCC(=O)O", "fold change": 0.772}
{"smiles": "CCCCC[C@H](O)/C=C/[C@H]1C2COC(C2)[C@@H]1C/C=C/CCCC(=O)O", "note": "(some centres undefined)", "fold change": 0.876}
{"smiles": "CCCCCCCCCCCCCCCC(=O)OCC", "fold change": 0.575}
{"smiles": "O=C(O)CCCCCC[C@@H]1C(=O)NC(=O)N1CCC(O)C1CCCCC1", "note": "(some centres undefined)", "fold change": 2.01}
{"smiles": "O=C1C(c2ccccc2)N(c2ccc(Br)cc2)C(=O)N1c1ccc(Br)cc1", "note": "(centres undefined)", "fold change": 0.667}
{"smiles": "CCCCC[C@H](O)/C=C/[C@H]1CC[C@@H](O)[C@@H]1CCCCCCC(=O)O", "fold change": 1.26}
{"smiles": "CCCCC[C@H](O)/C=C/[C@@H]1[C@@H](CCCCC(CC(=O)O)OC)[C@@H](O)C[C@H]1O", "note": "(some centres undefined)", "fold change": 1.3}
{"smiles": "CCCCCCCCCCCCCCP(=O)(O)O", "fold change": 0.729}
{"smiles": "CCCCCCCCCCCSCC(=O)O", "fold change": 1.04}
{"assay": "viability loss with induced miR-34 in A549 – imaging, A549 dox-inducible miR-34, nuclei and caspase counts, primary screen (AID 1347080); note: test concentration not given here", "conditions": "A549 miR-34 inducible, Hoechst nuclei count, 48 h; measured here: total cells with miR-34 induction; stronger effect = lower value"}
{"smiles": "COC(=O)CCC[C@H](O)[C@H](O)CO", "cell count": 5290}
{"smiles": "O=C(Cc1ccccc1Nc1c(Cl)cccc1Cl)Oc1ccc(-c2cc(=S)ss2)cc1", "cell count": 6130}
{"smiles": "CCCCCCCC/C=C\\CCCCCCCCCCCC(N)=O", "cell count": 6240}
{"smiles": "O=S(=O)(NO)c1ccccc1", "cell count": 5110}
{"smiles": "CCCc1oc(CCC(=O)O)c(C(=O)O)c1C", "cell count": 5170}
{"smiles": "CCCCC[C@](C)(O)/C=C/[C@@H]1[C@@H](C/C=C\\CCCC(=O)O)[C@@H](O)C[C@H]1O", "cell count": 5410}
{"smiles": "CCCC[C@H](C)C[C@H](O)/C=C/[C@@H]1[C@@H](CCCCCCC(=O)O)[C@@H](O)C[C@H]1O", "cell count": 5490}
{"smiles": "CCCCC/C=C\\C/C=C\\C/C=C\\C/C=C\\CCCC(=O)OCC(O)CO", "note": "(centres undefined)", "cell count": 4970}
{"smiles": "CCCCCCCCCC(=O)N[C@@H](Cc1c[nH]c2ccccc12)C(=O)N[C@@H](CC(N)=O)C(=O)N[C@@H](CC(=O)O)C(=O)N[C@@H]1C(=O)NCC(=O)N[C@@H](CCCN)C(=O)N[C@@H](CC(=O)O)C(=O)N[C@H](C)C(=O)N[C@@H](CC(=O)O)C(=O)NCC(=O)N[C@H](CO)C(=O)NC([C@@H](C)CC(=O)O)C(=O)N[C@@H](CC(=O)c2ccccc2N)C(=O)OC1C", "note": "(some centres undefined)", "cell count": 8550}
{"smiles": "CCCCCCOC(=O)[C@@]1(O)CC2OC1(C)n1c3ccccc3c3c4c(c5c6ccccc6n2c5c31)C(=O)NC4", "note": "(some centres undefined)", "cell count": 4880}
{"smiles": "CCCC[C@H](CCC(=O)O)NC(=O)CCCCCCc1ccccc1", "cell count": 6520}
{"smiles": "C/C(O)=C1\\C(=O)[C@@H]2[C@H]3c4c[nH]c5cccc(c45)C[C@H]3C(C)(C)N2C1=O", "cell count": 2150}
{"smiles": "O=C(O)CCC/C=C/C[C@@H]1[C@@H](CC[C@@H](O)CCc2ccccc2)[C@H](O)C[C@@H]1O", "cell count": 5820}
{"smiles": "CC(C)=CCC/C(C)=C/CC/C(C)=C/CC[C@]1(C)CCc2cc(O)c(C)c(C)c2O1", "cell count": 5370}
{"smiles": "N#Cc1cc2c(OCC(O)CN3CCN(C(c4ccccc4)c4ccccc4)CC3)cccc2[nH]1", "note": "(centres undefined)", "cell count": 1480}
{"smiles": "CCCCC[C@H](O)/C=C/[C@H]1[C@H](O)CC(=O)[C@@H]1C/C=C\\CCCC(=O)NCCO", "cell count": 6290}
{"smiles": "CCNC1=N[C@@H]2[C@@H](O)[C@H](O)[C@@H](CO)O[C@@H]2S1", "cell count": 6020}
{"smiles": "CCCCC[C@H](O)/C=C/[C@H]1[C@H](O)CC(=O)[C@H]1C/C=C\\CCCC(=O)O", "cell count": 5730}
{"smiles": "CO[C@H]1CC(O[C@@H]2/C(C)=C/C[C@@H]3C[C@@H](C[C@]4(C=C[C@H](C)[C@@H](C5CCCCC5)O4)O3)OC(=O)[C@@H]3C=C(C)[C@@H](O)[C@H]4OC/C(=C\\C=C\\[C@@H]2C)[C@]43O)O[C@@H](C)C1O[C@H]1C[C@H](OC)[C@@H](O)[C@H](C)O1", "note": "(some centres undefined)", "cell count": 405}
{"smiles": "O=C(O)CCC/C=C\\C[C@H]1C(=O)C=C[C@@H]1/C=C/[C@@H](O)COc1ccccc1", "cell count": 5700}
{"smiles": "CCCCC[C@H](O)/C=C/[C@H]1C(=O)C[C@H](O)[C@@H]1CCCCCCC(=O)O", "cell count": 4900}
{"smiles": "CCCCCCCCCC(=O)CC(=O)N[C@H]1CCOC1=O", "cell count": 6050}
{"smiles": "CN(C)CCCCCCOc1ccc(-n2ccnc2)cc1", "cell count": "5270 and 6380"}
{"smiles": "CCCCC/C=C\\C/C=C\\CCCCCCCC(=O)OC[C@H](O)CO", "cell count": 4490}
{"smiles": "CCCCCC/C=C\\CCCC(=O)CC(=O)N[C@H]1CCOC1=O", "cell count": 6290}
{"smiles": "CCCCC[C@H](O)CC[C@@H]1[C@@H](C/C=C\\CCCC(=O)O)[C@@H](O)C[C@H]1O", "cell count": 6190}
{"smiles": "C[C@H](N)C(=O)CCCCCC(=O)O", "cell count": 6090}
{"smiles": "CC(C)=CCC/C(C)=C/CC/C(C)=C/CSc1ccccc1C(N)=O", "cell count": 5740}
{"smiles": "Cc1nc(-c2ccc(C(F)(F)F)cc2)sc1C(=O)NCc1ccc(OC(C)(C)C(=O)O)cc1", "cell count": 5220}
{"smiles": "CCCCC[C@H](O)/C=C/[C@H]1C=CC(=O)[C@H]1CCCCCCC(=O)O", "cell count": 5070}
{"smiles": "CCCCCCCCCCCCCCCC(=O)NC(CO)CO", "cell count": 5260}
{"smiles": "CCCCCCCCCCCCCCCCOC[C@H](COP(=O)([O-])OCC[N+](C)(C)C)OC(=O)CCCCCCCC(=O)O", "cell count": 4600}
{"smiles": "CCCCC[C@H](O)/C=C/[C@H]1C2COC(C2)[C@@H]1C/C=C/CCCC(=O)O", "note": "(some centres undefined)", "cell count": 5790}
{"smiles": "CCCCCCCCCCCCCCCC(=O)OCC", "cell count": 5080}
{"smiles": "O=C(O)CCCCCC[C@@H]1C(=O)NC(=O)N1CCC(O)C1CCCCC1", "note": "(some centres undefined)", "cell count": 5520}
{"smiles": "O=C1C(c2ccccc2)N(c2ccc(Br)cc2)C(=O)N1c1ccc(Br)cc1", "note": "(centres undefined)", "cell count": 5960}
{"smiles": "CCCCC[C@H](O)/C=C/[C@H]1CC[C@@H](O)[C@@H]1CCCCCCC(=O)O", "cell count": 6100}
{"smiles": "CCCCC[C@H](O)/C=C/[C@@H]1[C@@H](CCCCC(CC(=O)O)OC)[C@@H](O)C[C@H]1O", "note": "(some centres undefined)", "cell count": 5980}
{"smiles": "CCCCCCCCCCCCCCP(=O)(O)O", "cell count": 4910}
{"smiles": "CCCCCCCCCCCSCC(=O)O", "cell count": 6160}
